# Data as given in PubChem BioAssay (EPA / NIEHS).
# Inconclusive results are not listed. Active and inactive are the calls of the source. Rule for the calls: active = hit-call score of the fitted dose curve at least 0.9, where 1 is the maximum; inconclusive = response in the unintended direction; inactive = score below 0.9.
# What was measured:
# [1] = TOX21_p53_BLA_p2_viability: Viability Assessment in the Tox21 HCT-116 p53 Agonism Beta-lactamase Assay, Phase 2 (AID 2283591);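 note: actives lower the ATP signal meaning cytotoxicity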
# Summary of the method: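 HCT116 p53-bla cells, 4000/well, dosed after 5 h plating (217-fold dilution of DMSO stocks) and incubated 16 h at 37C. Viability taken as cellular ATP by CellTiter-Glo luminescence after 30 min RT; signal loss marks cytotoxicity.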
# [2] = target: Cellular tumor antigen p53 (Homo sapiens) (UniProt P04637); assay: TOX21_p53_BLA_p2_ratio: Tox21 HCT-116 p53 Agonism Beta-lactamase Assay, Ratio, Phase 2 (AID 2283592)
# Summary of the method: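 An inducible beta-lactamase reporter in HCT116 cells signals p53 pathway activation. After 16 h chemical exposure at 37C, cells load CCF4-AM substrate for 2 h at room temperature; activity is the cleaved/uncleaved emission ratio relative to DMSO.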
# [3] = TOX21_p53_BLA_p3_viability: Viability Assessment in the Tox21 HCT-116 p53 Agonism Beta-lactamase Assay, Phase 3 (AID 2283593);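 note: cells exposed to compound for 16 h before reading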
# Summary of the method: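 HCT116 cells, 4000/well, dosed 5 h after plating by pin transfer (217-fold dilution from DMSO stock) and incubated 16 h at 37C, 5% CO2. Viability read as ATP luminescence with CellTiter-Glo after 30 min at room temperature.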
# [4] = target: Cellular tumor antigen p53 (Homo sapiens) (UniProt P04637); assay: TOX21_p53_BLA_p3_ratio: Tox21 HCT-116 p53 Agonism Beta-lactamase Assay, Ratio, Phase 3 (AID 2283596)
# Summary of the method: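 HCT116 p53-bla cells (4000/well) given compound in DMSO (217-fold dilution) after 5 h, incubated 16 h at 37C. CCF4-AM substrate 2 h at room temperature; 460/530 nm emission ratio, gain fitted against DMSO.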
# [5] = TOX21_p53_BLA_p4_viability: Viability Assessment in the Tox21 HCT-116 p53 Agonism Beta-lactamase Assay, Phase 4 (AID 2283597);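 note: hits lower the luminescence signal meaning cytotoxicity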
# Summary of the method: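 Compound exposure of HCT116 cells lasts 16 h at 37C, 5% CO2, with DMSO stocks diluted 217-fold. Cellular ATP is then quantified by CellTiter-Glo luminescence after 30 min at room temperature.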
# [6] = target: Cellular tumor antigen p53 (Homo sapiens) (UniProt P04637); assay: TOX21_p53_BLA_p5_ratio: Tox21 HCT-116 p53 Agonism Beta-lactamase Assay, Ratio, Phase 5 (AID 2283599)
# Summary of the method: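 HCT-116 p53-bla cells (4000/well) plated 5 h, dosed with compound (217-fold DMSO dilution) for 16 h at 37 C; CCF4-AM substrate 2 h at room temperature. Activity is the 460/530 nm emission ratio (405 nm excitation), fitted in gain-of-signal direction versus DMSO.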
# [7] = target: Cellular tumor antigen p53 (Homo sapiens) (UniProt P04637); assay: TOX21_p53_BLA_p4_ratio: Tox21 HCT-116 p53 Agonism Beta-lactamase Assay, Ratio, Phase 4 (AID 2283601)
# Summary of the method: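 HCT-116 p53 beta-lactamase reporter cells (4000/well) preincubated 5 h, then compound (217-fold dilution of DMSO stock) for 16 h at 37C. CCF4-AM substrate added 2 h at room temperature; 460/530 nm emission ratio fitted upward versus DMSO.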
# [8] = target: Thyroid hormone receptor alpha (Rattus norvegicus) + Thyroid hormone receptor beta (Rattus norvegicus) (UniProt P18113+P63059); assay: TOX21_TR_LUC_GH3_Antagonist_Followup: Tox21 GH3 Thyroid Hormone Receptor Antagonism Luciferase Follow-Up Assay (AID 2283942)
# Summary of the method: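 Antagonist mode: GH3 cells seeded 1,500/well, compounds at 15 concentrations (92 uM to 5nM final) plus T3 at 1.0 nM final, 24 h at 37C. Luciferase read with ONE-Glo after 30 min at room temperature.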
# THRB (gene 7068) [9] = target: THRB (gene 7068) (UniProt P10828); assay: TOX21_TRB_BLA_Antagonist_Followup_ratio: Tox21 Thyroid Hormone Receptor beta Antagonism Beta-lactamase (BLA) Follow-Up Assay, Ratio (AID 2283958)
# Summary of the method: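 In this antagonist-mode follow-up, a stably integrated GAL4-TRβ LBD fusion drives a UAS-beta-lactamase reporter in HEK293T cells. Loss of ratio signal relative to DMSO after 18 h treatment indicates activity; parallel CellTiter-Glo flags cytotoxicity.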
# [10] = TOX21_TRB_BLA_Antagonist_Followup_viability: Viability Assessment in the Tox21 Thyroid Hormone Receptor beta Antagonism Beta-lactamase (BLA) Follow-Up Assay (AID 2283961)
# Summary of the method: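 Cytotoxicity is measured in parallel with the antagonist-mode TRβ beta-lactamase screen, using ATP-coupled luciferase luminescence. Engineered HEK293T cells are treated for 18 h with 11-point compound series in triplicate.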
# THRB (gene 7068) [11] = target: THRB (gene 7068) (UniProt P10828); assay: TOX21_TRB_COA_Antagonist_Followup_ratio: Tox21 Thyroid Hormone Receptor beta Antagonism through Coactivator Recruitment Follow-Up Assay, Ratio (AID 2283967)
# Summary of the method: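 Cell-free TR-FRET: GST-TRb LBD (5.0 nM) with fluorescein-SRC-2 peptide (200 nM) and Tb anti-GST antibody (2 nM), 0.10% BSA. 520:495 nm emission ratio normalized to DMSO (0%) and T3 (100%).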
# [12] = TOX21_TR_RXR_BLA_Antagonist_Followup_viability: Viability Assessment in the Tox21 Thyroid Hormone Receptor beta Retinoid X Receptor alpha (RXRa) Antagonism Beta-lactamase (BLA) Follow-Up Assay (AID 2283979)
# Summary of the method: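 RXRa-bla HEK293T cells (2,500/well, phenol red-free DMEM, 2% charcoal-stripped FBS) were attached 5 h, then exposed to compounds at 11 concentrations in triplicate for 16 h at 37C. Viability measured by CellTiter-Glo ATP luminescence, bidirectional fitting versus DMSO.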
# Chain of Cellular tumor antigen p53 (Homo sapiens) (P04637 whole entry, looked up): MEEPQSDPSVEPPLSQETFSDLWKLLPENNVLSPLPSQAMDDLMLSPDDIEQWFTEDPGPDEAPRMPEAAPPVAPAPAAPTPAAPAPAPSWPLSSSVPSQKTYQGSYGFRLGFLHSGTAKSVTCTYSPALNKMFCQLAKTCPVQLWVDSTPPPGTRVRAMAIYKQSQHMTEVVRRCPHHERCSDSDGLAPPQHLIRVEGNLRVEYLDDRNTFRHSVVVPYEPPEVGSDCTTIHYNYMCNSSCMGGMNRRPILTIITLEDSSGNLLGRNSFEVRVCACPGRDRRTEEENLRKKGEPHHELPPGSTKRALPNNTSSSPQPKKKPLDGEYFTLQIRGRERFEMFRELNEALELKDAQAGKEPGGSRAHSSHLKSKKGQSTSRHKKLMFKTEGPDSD
# Chain of THRB (gene 7068) (P10828 whole entry, looked up, the tested form may be a part): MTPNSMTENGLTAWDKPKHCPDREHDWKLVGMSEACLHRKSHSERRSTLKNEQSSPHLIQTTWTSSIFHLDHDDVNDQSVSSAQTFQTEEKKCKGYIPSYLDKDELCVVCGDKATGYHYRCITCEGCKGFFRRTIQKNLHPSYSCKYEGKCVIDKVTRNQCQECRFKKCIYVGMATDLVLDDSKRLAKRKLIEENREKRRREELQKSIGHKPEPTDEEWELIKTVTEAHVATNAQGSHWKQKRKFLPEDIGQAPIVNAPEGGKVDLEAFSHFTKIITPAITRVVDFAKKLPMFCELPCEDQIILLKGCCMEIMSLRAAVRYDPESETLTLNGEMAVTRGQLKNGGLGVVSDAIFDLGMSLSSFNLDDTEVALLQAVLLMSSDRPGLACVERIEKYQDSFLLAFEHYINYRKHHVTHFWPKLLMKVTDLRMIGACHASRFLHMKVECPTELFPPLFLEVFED
smiles,measurement,setting,value
CCC(C(=O)OCCN(CC)CC)c1ccccc1 (centres undefined),outcome,[1],inactive
same,outcome,[2],inactive
same,outcome,[3],inactive
same,outcome,[4],inactive
same,outcome,[5],inactive
same,outcome,[6],inactive
same,outcome,[7],inactive
Nc1ccncc1N,outcome,[1],inactive
same,outcome,[2],inactive
same,outcome,[3],inactive
same,outcome,[4],inactive
same,outcome,[5],inactive
same,outcome,[6],inactive
same,outcome,[7],inactive
C=C1/C(=C\C=C2/CCC[C@]3(C)[C@@H]([C@H](C)CCCC(C)(C)O)CC[C@@H]23)C[C@@H](O)C[C@@H]1O,AC50,[1],19.8 µM (active)
same,AC50,[2],37.8 µM (active)
same,AC50,[3],24.5 µM (active)
same,AC50,[4],25.4 µM (active)
same,AC50,[5],13 µM (active)
same,AC50,[6],27 µM (active)
same,AC50,[7],26.1 µM (active)
CCCCC[C@H](O)/C=C/[C@@H]1[C@H]2C/C(=C/CCCC(=O)O)O[C@H]2C[C@H]1O,outcome,[1],inactive
same,outcome,[2],inactive
same,outcome,[3],inactive
same,outcome,[4],inactive
same,outcome,[5],inactive
same,outcome,[6],inactive
same,outcome,[7],inactive
CC1=CC(C)(C)Nc2ccccc21,outcome,[1],inactive
same,outcome,[2],inactive
same,outcome,[3],inactive
same,outcome,[4],inactive
same,outcome,[5],inactive
same,outcome,[6],inactive
same,outcome,[7],inactive
CC1(C)Oc2ccc(C#N)cc2[C@@H](N2CCCC2=O)[C@@H]1O,outcome,[1],inactive
same,outcome,[2],inactive
same,outcome,[3],inactive
same,outcome,[4],inactive
same,outcome,[5],inactive
same,outcome,[6],inactive
same,outcome,[7],inactive
O=P(O)(O)C(O)(Cc1cccnc1)P(=O)(O)O,outcome,[1],inactive
same,outcome,[2],inactive
same,outcome,[3],inactive
same,outcome,[4],inactive
same,outcome,[5],inactive
same,outcome,[6],inactive
same,outcome,[7],inactive
CC(C)N=C(N)/N=C(\N)Nc1ccc(Cl)cc1,outcome,[1],inactive
same,outcome,[2],inactive
same,outcome,[3],inactive
same,outcome,[4],inactive
same,outcome,[5],inactive
same,outcome,[6],inactive
same,outcome,[7],inactive
same,outcome,[8],inactive
same,outcome,THRB (gene 7068) [9],inactive
same,outcome,[10],inactive
same,outcome,THRB (gene 7068) [11],inactive
same,outcome,[12],inactive
O=C(c1ccccc1)c1cc(Cl)ccc1O,outcome,[1],inactive
same,outcome,[2],inactive
same,outcome,[3],inactive
same,outcome,[4],inactive
same,outcome,[5],inactive
same,outcome,[6],inactive
same,outcome,[7],inactive
O=C(O)CCc1nc2ccccc2[nH]1,outcome,[1],inactive
same,outcome,[2],inactive
same,outcome,[3],inactive
same,outcome,[4],inactive
same,outcome,[5],inactive
same,outcome,[6],inactive
same,outcome,[7],inactive
CCN1CCCC1CNC(=O)c1cc(S(=O)(=O)CC)ccc1OC (centres undefined),outcome,[1],inactive
same,outcome,[2],inactive
same,outcome,[3],inactive
same,outcome,[4],inactive
same,outcome,[5],inactive
same,outcome,[6],inactive
same,outcome,[7],inactive
O=[N+]([O-])c1ccc(NCCO)c(OCCO)c1,outcome,[1],inactive
same,outcome,[2],inactive
same,outcome,[3],inactive
same,outcome,[4],inactive
same,outcome,[5],inactive
same,outcome,[6],inactive
same,outcome,[7],inactive
